A number with no mark means an inactive call. Inconclusive results are not listed. Where a call stands in place of a potency, no number is given. Calls of active or inactive are those of the source. Calls come from the whole dose curve; as a rule, active = well fitted curve in the direction sought with a large enough effect; inconclusive = small, poorly fitted or top-dose-only effect, or another doubt; inactive = no such curve, though single readings can be large; an effect the other way counts as inactive or inconclusive.
How the values were obtained:
[1] = target: Glutathione peroxidase 1 (Homo sapiens) (UniProt P07203); experiment: Primary qHTS Assay for Inhibitors of Recombinant Selenoprotein Glutathione Peroxidase 1 (GPX1) (AID 1845191); note: nearly all actives have a fitted effect of over 65% in size; note: potency is the fitted concentration of half-maximal effect
How it was run: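 NADPH consumption tracked by fluorescence at 340/450 nm between t=0 and t=15 min, room temperature. Final mix: 10 nM GPX1, 100 nM glutathione reductase, 1 mM GSH, 0.5 mM NADPH, 0.5 mM cumene hydroperoxide, 0.01% BSA; 30 min compound–enzyme preincubation.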

[2] = target: Phospholipid hydroperoxide glutathione peroxidase GPX4 (Homo sapiens) (UniProt P36969); experiment: Primary qHTS Assay for Inhibitors of Recombinant Selenoprotein Glutathione Peroxidase 4 (GPX4) (AID 1845192); note: nearly all actives have a fitted effect of over 65% in size
How it was run: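 NADPH consumption followed by fluorescence at 340/450 nm, t=0 and after 15 min at room temperature. Reaction started with cumene hydroperoxide (0.5 mM final) after 30 min compound–GPX4 preincubation; final 200 nM GPX4, 100 nM GR, 1 mM GSH, 0.5 mM NADPH.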

[3] = target: Luciferin 4-monooxygenase (Photinus pyralis) (UniProt P08659); experiment: Primary firefly luciferase (FLuc) qHTS assay for identification of artifact compounds. (AID 1845220); note: nearly all actives have a fitted effect of over 60% in size
How it was run: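 FLuc 10 nM; luciferin 10 uM; ATP 10 uM; Tris-acetate pH 7.6, Mg-acetate 10 mM; 15 min RT preincubation; 5 min reaction; luminescence.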

[4] = Primary fluorescence-based thiol-reactive (MSTI) qHTS assay for identification of artifact compounds. (AID 1845221); note: nearly all actives have a fitted effect of over 65% in size; note: potency is the fitted concentration of half-maximal effect
How it was run: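 First, 4 uM MSTI in 2% DMSO/PBS pH 7.4 was dispensed; next, compounds were added; then plates sat 1 h at room temperature without light. Finally, emission at 598 nm was recorded.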

[5] = system: Nanoluciferase (engineered Oplophorus gracilirostris luciferase); experiment: Primary Nanoluciferase (NLuc) qHTS assay for identification of artifact compounds. (AID 1845222);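 note: NLuc secreted into diluted conditioned medium of S16 cells; series mostly up to about 54 µM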
How it was run: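 NLuc from S16 cell medium (1:55) plus test compounds, 15 min, room temperature. Luminescence after Nano-Glo (1:100) addition, 5 min.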

[6] = Primary redox qHTS assay for identification of artifact compounds. (AID 1845223)
How it was run: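 Redox-cycling detection via DTT (250 uM final) oxidation coupled to Amplex Red (25 uM)/HRP (250 mU/mL) in HBSS. 15 min preincubation plus 30 min after DTT, room temperature. Ex/Em 525/598 nm; 4-parameter Hill fit against DMSO and 10 uM DA3003.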

Sequence of Glutathione peroxidase 1 (Homo sapiens) (P07203 whole entry, looked up): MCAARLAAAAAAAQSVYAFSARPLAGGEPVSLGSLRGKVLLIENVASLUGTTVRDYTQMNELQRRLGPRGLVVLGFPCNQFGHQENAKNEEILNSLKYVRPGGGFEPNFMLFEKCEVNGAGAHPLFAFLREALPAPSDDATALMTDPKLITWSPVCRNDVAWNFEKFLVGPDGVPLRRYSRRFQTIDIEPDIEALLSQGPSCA
Sequence of Phospholipid hydroperoxide glutathione peroxidase GPX4 (Homo sapiens) (P36969 whole entry, looked up): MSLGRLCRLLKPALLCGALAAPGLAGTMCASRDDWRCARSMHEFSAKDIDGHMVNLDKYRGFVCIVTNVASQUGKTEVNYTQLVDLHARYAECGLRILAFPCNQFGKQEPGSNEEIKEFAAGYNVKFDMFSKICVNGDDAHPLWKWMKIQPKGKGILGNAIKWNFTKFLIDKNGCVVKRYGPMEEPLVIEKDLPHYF

In the case of `CC(C)=CCCC1(C)/C=C/C(OC(=O)C=C(C)C)C(C)(O)/C=C/C(=O)/C(CO)=C\C1` (stereo not given), the Potency [1] is reported as “inactive”, the Potency [2] is reported as “inactive” and the Potency [3] is reported as “inactive”. For the same compound, the Potency [4] was “inactive”, the Potency [5] was “inactive” and the Potency [6] was “inactive”.
In the case of `C=C1CC[C@@H]2[C@](C)(CO)[C@H](O)CC[C@@]2(C)[C@@H]1CC(=O)C1=CCOC1=O`, the Potency [1] is reported as “inactive”, the Potency [2] is reported as “inactive” and the Potency [3] is reported as “inactive”. For the same compound, the Potency [4] was “inactive”, the Potency [5] was “inactive” and the Potency [6] was “inactive”.
For `Fc1ccc(-n2cc(CCCCN3CCC4(CC3)OCc3ccccc34)c3ccccc32)cc1`, the Potency [1] was “inactive”, the Potency [2] was “inactive” and the Potency [3] was “inactive”. The Potency [4] was “inactive”, the Potency [5] was “inactive” and the Potency [6] was “inactive”.
In the case of `CNc1nc(NCc2ccc(NS(C)(=O)=O)cc2Cl)cc(-c2ccccn2)n1`, the Potency [1] is reported as “inactive”, the Potency [2] is reported as “inactive” and the Potency [3] is reported as “inactive”. The Potency [4] was “inactive”, the Potency [5] was “inactive” and the Potency [6] was “inactive”.
With `CCC(=O)N1CCOc2c(cc(-c3ccc(OC)c(OC)c3)cc2OC[C@H]2CCCN(C)C2)C1` the Potency [1] was “inactive”, the Potency [2] was “inactive” and the Potency [3] was “inactive”. The Potency [4] was “inactive”, the Potency [5] was “inactive” and the Potency [6] was “inactive”.
In the case of `O=C(Nc1cnc(Cl)nc1)c1ccc(F)c(F)c1`, the Potency [1] is reported as “inactive”, the Potency [2] is reported as “inactive” and the Potency [3] is reported as “inactive”. The Potency [4] was “inactive”, the Potency [5] was “inactive” and the Potency [6] was “inactive”.
With `CCN1CCC[C@@H]1CNC(=O)c1ccc2c(c1)NC(=O)c1cccc(C)c1S2` the Potency [1] was “inactive”, the Potency [2] was “inactive” and the Potency [3] was “inactive”. For the same compound, the Potency [4] was “inactive”, the Potency [5] was “inactive” and the Potency [6] was “inactive”.
In the case of `C=C1C(=O)O[C@H]2C3=C(C)CCC[C@]3(C)C(=O)C[C@@H]12`, the Potency [1] is reported as “inactive”, the Potency [2] is reported as “inactive” and the Potency [3] is reported as “inactive”. For the same compound, the Potency [4] was “inactive”, the Potency [5] was “inactive” and the Potency [6] was “inactive”.
With `CC(=O)NC(C(=O)O[C@H]1CCC(C)(C)[C@@H]2CC=C3C(=O)OCC3(O)[C@@]12C)C(C)C` (stereo not given in full) the Potency [1] was “inactive”, the Potency [2] was “inactive” and the Potency [3] was “inactive”. For the same compound, the Potency [4] was “inactive”, the Potency [5] was “inactive” and the Potency [6] was “inactive”.
With `O=C(Nc1ccccc1)N1CCN(c2nc(-c3ccccc3)ns2)CC1` the Potency [1] was “inactive”, the Potency [2] was “inactive” and the Potency [3] was “inactive”. For the same compound, the Potency [4] was “inactive”, the Potency [5] was “inactive” and the Potency [6] was “inactive”.
In the case of `C/C=C(\C)C(=O)O[C@H]1C[C@](C)(O)[C@H]2CC=C(C)[C@H]2[C@@H]2OC(=O)[C@H](C)[C@H]21`, the Potency [1] is reported as “inactive”, the Potency [2] is reported as “inactive” and the Potency [3] is reported as “inactive”. The Potency [4] was “inactive”, the Potency [5] was “inactive” and the Potency [6] was “inactive”.
With `CC(C)c1noc(C2CCN(c3ncnc(Nc4ccc(S(C)(=O)=O)cc4F)c3[N+](=O)[O-])CC2)n1` the Potency [1] was “inactive”, the Potency [2] was “inactive” and the Potency [3] was “inactive”. For the same compound, the Potency [4] was “inactive”, the Potency [5] was “inactive” and the Potency [6] was “inactive”.
With `Cc1cc(-c2ncc(-c3cccnc3)cc2/C=C/c2ccccc2)cnc1-c1cccnc1` the Potency [1] was 18 µM (active), the Potency [2] was “inactive” and the Potency [3] was “inactive”. The Potency [4] was “inactive”, the Potency [5] was “inactive” and the Potency [6] was “inactive”.
With `CC(C)(C)NC(=O)[C@H]1CC[C@H]2[C@@H]3CC[C@H]4NC(=O)CC[C@]4(C)[C@H]3CC[C@]12C` the Potency [1] was “inactive”, the Potency [2] was “inactive” and the Potency [3] was “inactive”. The Potency [4] was “inactive”, the Potency [5] was “inactive” and the Potency [6] was “inactive”.
With `CCNC(=O)N1CCCN(c2ccc(C(=O)NCCc3ccc(Cl)cc3Cl)cc2NC(=O)c2cccc(Cl)c2)CC1` the Potency [1] was “inactive”, the Potency [2] was “inactive” and the Potency [3] was “inactive”. For the same compound, the Potency [4] was “inactive”, the Potency [5] was “inactive” and the Potency [6] was “inactive”.
For `C=C(C)Cn1c(SCC(=O)c2cccs2)nc2sc3c(c2c1=O)CCCC3`, the Potency [1] was “inactive”, the Potency [2] was “inactive” and the Potency [3] was “inactive”. The Potency [4] was “inactive”, the Potency [5] was “inactive” and the Potency [6] was “inactive”.
With `Nc1c(S(=O)(=O)c2ccccc2)c2nc3ccccc3nc2n1-c1ccc(F)cc1` the Potency [1] was 20.2 µM (active), the Potency [2] was “inactive” and the Potency [3] was “inactive”. For the same compound, the Potency [4] was “inactive”, the Potency [5] was “inactive” and the Potency [6] was “inactive”.
With `Cn1c(=O)c2c(ncn2Cc2ccc(C(C)(C)C)cc2)n(C)c1=O` the Potency [1] was “inactive”, the Potency [2] was “inactive” and the Potency [3] was “inactive”. The Potency [4] was “inactive”, the Potency [5] was “inactive” and the Potency [6] was “inactive”.
For `C=CC(=O)Nc1cccc(Nc2nc(Nc3ccc(NC4CN(CCF)C4)cc3OC)ncc2C(F)(F)F)c1`, the Potency [1] was “inactive”, the Potency [2] was “inactive” and the Potency [3] was “inactive”. The Potency [4] was 2.38 µM (active), the Potency [5] was “inactive” and the Potency [6] was “inactive”.
With `C=C1C(=O)O[C@@H]2/C=C(\C)CC/C=C(/C=O)[C@H](OC)[C@@H](OC(=O)C(C)C)[C@@H]12` the Potency [1] was “inactive”, the Potency [2] was “inactive” and the Potency [3] was “inactive”. The Potency [4] was “inactive”, the Potency [5] was “inactive” and the Potency [6] was “inactive”.
With `CCC(C)C(=O)O[C@H]1[C@@H](OC(=O)c2ccoc2)C[C@](C)(O)[C@]23OC(C)(C)[C@H](C[C@H](OC(=O)c4ccoc4)[C@]12COC(C)=O)[C@H]3OC(C)=O` (stereo not given in full) the Potency [1] was “inactive”, the Potency [2] was “inactive” and the Potency [3] was “inactive”. The Potency [4] was “inactive”, the Potency [5] was “inactive” and the Potency [6] was “inactive”.
In the case of `CC(C)(O)C1CC(=O)C2(C)C(CCC3(C)C(c4ccoc4)OC(=O)C4OC432)C12CCC(=O)OC2` (stereo not given), the Potency [1] is reported as “inactive”, the Potency [2] is reported as “inactive” and the Potency [3] is reported as “inactive”. For the same compound, the Potency [4] was “inactive”, the Potency [5] was “inactive” and the Potency [6] was “inactive”.
With `COc1ccc([C@H]2OC[C@H]3O[C@@H](O[C@H]4[C@@H]2NC[C@@H]4O)[C@H](O)[C@H]3O)cc1` the Potency [1] was “inactive”, the Potency [2] was “inactive” and the Potency [3] was “inactive”. The Potency [4] was “inactive”, the Potency [5] was “inactive” and the Potency [6] was “inactive”.
For `O=C(NCCCN1CCOCC1)c1cnn2c(-c3ccccc3)cc(-c3ccccc3)nc12`, the Potency [1] was “inactive”, the Potency [2] was “inactive” and the Potency [3] was “inactive”. For the same compound, the Potency [4] was “inactive”, the Potency [5] was “inactive” and the Potency [6] was “inactive”.
For `CC(=O)NC(C)c1cnc(-c2cnc(Oc3ccc(OC(C)C)cc3)s2)s1` (stereo not given), the Potency [1] was “inactive”, the Potency [2] was “inactive” and the Potency [3] was “inactive”. The Potency [4] was “inactive”, the Potency [5] was “inactive” and the Potency [6] was “inactive”.
